{
  "source": "PubChem BioAssay (EPA / NIEHS)",
  "note": "Records with an inconclusive call do not appear. A structure can be active in one record and inactive in another. The source made the active and inactive calls. Rule for the calls: active = hit-call score of the fitted dose curve at least 0.9, where 1 is the maximum; inconclusive = response in the unintended direction; inactive = score below 0.9.",
  "data": [
    {"system": "frog Estrogen Receptor (ESR2), gene 100174814", "assay": "ATG_frER2_XSP1: Attagene TRANS-FACTORIAL Multi-Species (XSP1) HepG2 Assay for frog Estrogen Receptor (ESR2) (AID 2283774)", "procedure": "ATG_XSP1_multi-species_TRANS is a cell-based, multiplexed assay created by modifying the existing Attagene TRANS-FACTORIAL system to include a panel of nuclear receptors from some or all the following species: human (Homo sapiens), mouse (Mus musculus), frog (Xenopus laevis), zebrafish (Danio rerio), chicken (Gallus gallus), and turtle (Chrysemys picta). The ECOTOX-FACTORIAL format uses HepG2, a human liver cell line, with measurements taken at 24 hours after chemical dosing in a 24-well plate. Xsp1 included 3 nM 6-alpha-fluorotestosterone to partially stimulate the androgen receptor.ATG_frER2_XSP1 is one of 29 assay components measured or calculated from the ATG_XSP1_multi-species_TRANS assay. It is designed to make measurements of mRNA induction, a form of inducible reporter, as detected with fluorescence intensity signals by Reverse transcription polymerase chain reaction (RT-PCR) and Capillary electrophoresis technology.The assay endpoint ATG_frER2_XSP1 was analyzed in the positive analysis fitting direction relative to DMSO as the negative control and baseline of activity. Using a type of inducible reporter, measures of mRNA for gain-of-signal activity can be used to understand the reporter gene at the transcription factor-level as they relate to the gene ER. Furthermore, this assay endpoint can be referred to as a primary readout, because this assay has produced multiple assay endpoints where this one serves a reporter gene function. To generalize the intended target to other relatable targets, this assay endpoint is annotated to the nuclear receptor intended target family, where the subfamily is steroidal.\nHuman liver HepG2 cells are transiently transfected with multiple reporter transcription units (MRTUs) in 6-well plates using FuGene 6 reagent (Roche; 3 ml FuGene/1 mg DNA). The MRTU constructs are regulated by a cis-regulating element (promoter). […] A major difference between the CIS and TRANS system is that in CIS activities of endogenous TFs are measured, whereas the TRANS assay evaluates changes in activities of exogenous, chimeric NR-Gal4 proteins. […] At the end of 24 hour incubation, total RNA was isolated using TriZol reagent (Invitrogen). The isolated RNA is then reverse-transcribed using oligo(dT) primer and Mo-MLV reverse transcriptase (Invitrogen) with DNAse I (Ambion) treatment for 30 min. The one-tenth of the produced cDNA was amplified by PCR using Taq DNA polymerase (Invitrogen) and two reporter sequence-specific primers. The PCR products were fluorescently labeled by primer extension with 6-arboxyfluorescein (6-FAM) 5'-labeled reporter sequence-specific primer (2 min at 95 C, 20 s at 68 C and 10 min at 72 C) and these products were digested with 5U of HpaI (New England Biolabs) for 2h at 37 C. The fragments were purified using Qiaquick PCR columns (Qiagen), analyzed on an ABI 3130xL genetic analyzer (Applied Biosystems) with peak positions identified by using a set of X-rhodamine (ROX)-labeled MapMarker1000 molecular weight standards (BioVentures). The raw capillary electrophoresis data was processed using Attagraph software (Attagene).", "values": [
      {"smiles": "C#C[C@]1(O)CC[C@H]2[C@@H]3CCC4=CC(=O)CC[C@@H]4[C@H]3CC[C@@]21CC", "AC50": "1000 nM (active)", "outcome": "inactive"},
      {"smiles": "CCCCC(CC)COC(=O)c1ccccc1C(=O)O", "note": "(stereo unspecified)", "AC50": "61800 nM (active)"},
      {"smiles": "C=CCOC(Cn1ccnc1)c1ccc(Cl)cc1Cl", "note": "(stereo unspecified)", "AC50": "11600 nM (active)"},
      {"smiles": "O=C(c1ccc(O)cc1O)c1ccc(O)cc1O", "AC50": "519 nM (active)"},
      {"smiles": "CC(C)CCCCCCc1ccc(O)cc1", "AC50": "752 nM (active)"},
      {"smiles": "CC1(C)C(C=C(Cl)Cl)C1C(=O)OCc1cccc(Oc2ccccc2)c1", "note": "(stereo unspecified)", "AC50": "2790 nM (active)"},
      {"smiles": "CC(C)(c1ccc(O)cc1)c1ccc(O)cc1", "AC50": "374 nM (active)"},
      {"smiles": "Oc1ccc(C(c2ccc(O)cc2)C(Cl)(Cl)Cl)cc1", "AC50": "34.2 nM (active)"},
      {"smiles": "CCCCC(CC)CN1C(=O)C2C3C=CC(C3)C2C1=O", "note": "(stereo unspecified)", "AC50": "25400 nM (active)"},
      {"smiles": "CC(=O)S[C@@H]1CC2=CC(=O)CC[C@]2(C)[C@H]2CC[C@@]3(C)[C@@H](CC[C@@]34CCC(=O)O4)[C@H]12", "AC50": "48600 nM (active)"}
    ]}
  ]
}
